Screening results: PubChem BioAssay, National Center for Advancing Translational Sciences (NCATS)
Sfp inh – Sfp phosphopantetheinyl transferase inhibition; AID 1490; Q9F4F7; Potency, µM, without a hit: largest response in the series, negative = inhibition, most hits filed as inhibitors; Biochemical Sfp PPTase activity, qHTS; hit rate 3.5% among 310,000; active = well fitted curve in the direction sought with a large enough effect; inconclusive = small, poorly fitted or top-dose-only effect, or another doubt; inactive = no such curve, though single readings can be large; an effect the other way counts as inactive or inconclusive;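 also: the enzyme is Sfp with the accession as filed and its product quenches rhodamine fluorescence; potency is read from the fitted curve at half-maximal effect; 0% = enzyme reaction without inhibitor and -100% = no enzyme wells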
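Fluorescence-quenching assay with 15 nM Sfp, 5 uM rhodamine-CoA and 12.5 uM BHQ-2-labelled ybbR peptide in pH 7.6 Hepes/MgCl2 buffer. Enzyme was pre-incubated with compound for 15 min at room temperature. Rate was taken from the 30-min fluorescence change (525/598 nm).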
NPSR antagonist – antagonists of human neuropeptide S receptor cAMP signaling; Q6W5P4; CHO-NPSR cells, cAMP TR-FRET, antagonist mode; Potency, µM (doses to about 38.3 µM), inactives show top-dose activity change, negative = inhibition, most hits filed as inhibitors; hit rate 1% among 220,000; active = well fitted curve in the direction sought with a large enough effect; inconclusive = small, poorly fitted or top-dose-only effect, or another doubt; inactive = no such curve, though single readings can be large; an effect the other way counts as inactive or inconclusive; also: potency is read from the fitted curve at half-maximal effect; nearly all actives have a fitted effect of over 50% in size
Target sequence (Q6W5P4 whole entry, looked up): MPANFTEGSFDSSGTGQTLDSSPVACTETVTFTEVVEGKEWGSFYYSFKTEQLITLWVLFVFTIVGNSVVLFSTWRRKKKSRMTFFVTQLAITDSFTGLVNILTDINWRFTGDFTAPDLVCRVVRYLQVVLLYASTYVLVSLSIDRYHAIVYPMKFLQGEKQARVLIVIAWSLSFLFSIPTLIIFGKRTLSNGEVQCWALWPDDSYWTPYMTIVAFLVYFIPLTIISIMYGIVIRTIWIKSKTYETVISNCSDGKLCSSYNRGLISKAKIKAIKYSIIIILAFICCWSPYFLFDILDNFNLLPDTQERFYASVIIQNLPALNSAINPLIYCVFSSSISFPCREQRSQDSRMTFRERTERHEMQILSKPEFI
RGS12 GoLoco inh – RGS12 GoLoco-Gai1 interaction inhibition | Gai1:RGS12 GoLoco peptide FP, rhodamine, 10 min | Potency, µM (doses to about 61.6 µM), for the others: at the top dose activity, negative = inhibition, hits mostly inhibitors | hit rate 0.44% among 230,000 | AID 880; active = well fitted inhibition curve with a large enough effect, not every such curve was filed as active; inactive = no such curve, though single readings can be large or run the other way; also: potency is read from the fitted curve at half-maximal effect; nearly all actives have a fitted effect of over 30% in size
Target sequence (P63096 whole entry, looked up): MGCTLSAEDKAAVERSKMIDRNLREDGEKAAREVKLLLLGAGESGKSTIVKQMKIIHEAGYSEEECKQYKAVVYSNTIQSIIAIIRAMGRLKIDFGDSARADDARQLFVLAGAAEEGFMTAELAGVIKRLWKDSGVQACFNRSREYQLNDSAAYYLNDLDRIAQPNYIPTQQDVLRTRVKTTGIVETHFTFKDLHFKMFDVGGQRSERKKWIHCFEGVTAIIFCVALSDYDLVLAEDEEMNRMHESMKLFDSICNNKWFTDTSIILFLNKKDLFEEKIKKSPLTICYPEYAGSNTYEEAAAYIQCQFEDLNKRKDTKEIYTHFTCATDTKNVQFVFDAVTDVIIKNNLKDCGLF
KDM4E inh – JMJD2E (human) inhibition; hit rate 1.6% among 230,000; B2RXH2; JMJD2E catalytic domain, FDH-coupled NADH fluorescence (FDH is formaldehyde dehydrogenase); Potency, µM (doses to about 57.1 µM), for the others: at the top dose activity change, negative = inhibition, hits mostly inhibitors;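 also: potency is read from the fitted curve at half-maximal effect; 0% = wells with enzyme and -100% = buffer wells without enzyme; nearly all actives have a fitted effect of over 50% in size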
FBPA coupling cs – counter-screen for Giardia aldolase inhibitors: coupling enzyme system | coupling enzyme system counterscreen, AmpLite Red fluorescence | activity change, negative = inhibition, % at 58.2 µM, hits read low | hit rate 0.67% among 290,000 | AID 2472; in the data active = activity change below about -30%
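Compounds tested against the coupling enzymes alone at 57.5 uM final; readout was AmpLite Red fluorescence (525/598 nm) after 20 min at RT.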
ALDH1A1 inh – ALDH1A1 (human) enzyme inhibition; P00352; Purified ALDH1A1, NADH fluorescence, propionaldehyde substrate; Potency, µM (top dose mostly 75.3 µM), without a hit: top-dose activity, negative = inhibition, usual class: inhibitors; hit rate 7.3% among 220,000;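 also: potency is read from the fitted curve at half-maximal effect; plate controls were no enzyme wells and a reference inhibitor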
An asterisk follows results filed as active; ? = inconclusive; . = no result shown; [ ] = remark or other dose. Sampled rows, rich in hits. Any-hit rate of the full collection: about 8.5%. Unless noted, calls follow the shape of the dose curve; as a rule, active = well fitted inhibition curve with a large enough effect (not every such curve was filed as active); inconclusive = small, poorly fitted or top-dose-only effect, or another doubt; inactive = no such curve, though single readings can be large or run the other way. Unless noted, % is scaled to controls: 0 for no effect and ±100 for the full control effect.

SMILES | Sfp inh | NPSR antagonist | RGS12 GoLoco inh | KDM4E inh | FBPA coupling cs | ALDH1A1 inh
COc1ccc2[nH]cc(CCNS(=O)(=O)c3ccc(C)cc3)c2c1 | 11% | -1% | -9% | 3% | 1 | .
CCOC(=O)c1nn(-c2ccccc2)c(=O)c2c(NC(C)=O)scc12 | 16% | -22% | -1% | 11% | -6 | ?
COc1cccc(C(C(=O)NC2CCCC2)N(C(=O)c2ccco2)c2ccc(C(C)=O)cc2)c1OC (configuration not stated) | 11% | . | . | . | 2 | .
COc1ccc(N2CCN(C3CCCN(Cc4cccc(OC)c4)C3)CC2)cc1 (configuration not stated) | 14% | . | . | . | -1 | .
CCCC(=O)N1CCN(c2ccc(NC(=O)c3cc4ccccc4o3)cc2Cl)CC1 | -15% | ? | 2% | ? | -40* | ?
O=C(O)CP(=O)(O)O | -2% | 18% | 0% | 1% | 2 | 8%
O=C(NC1CCCc2ccccc21)c1ccccc1OC(F)F (configuration not stated) | 12% | . | . | . | 2 | .
CCCn1c(=NC(=O)c2ccco2)c(C(=O)OCC)cc2c(=O)n3ccccc3nc21 | ? | ? | 10% | ? | 3 | ?
COc1ccccc1N1CCN(c2ccc(-c3ccccc3)nn2)CC1 | 11% | 21%[46.1 µM] | 13µM* | ? | 1 | ?
Cc1ccc(CN2C(=O)N/C(=C\c3cccn3-c3cccc(C(=O)O)c3)C2=O)cc1 | 50µM* | -44% | 10% | 0% | 14 | -4%
O=C(C1CCCN(Cc2cccnc2)C1)N1CCCCC1 (configuration not stated) | 50µM* | -9%[46.1 µM] | . | -11% | 0 | 5µM*
N#CC1=C(N)OC2=C(C(=O)CCC2)[C@]12C(=O)N(CC(N)=O)c1ccccc12 | 12% | -1%[46.1 µM] | . | 9% | 0 | 9%
CCCCC(Sc1nc(N)c(NC(=O)c2ccc(OC)cc2)c(=O)[nH]1)C(=O)O (configuration not stated) | 4% | 14% | 7% | -18% | 3 | 8%
CCOc1ccc(Cl)cc1/C=C1/C(=O)ON=C1C | 50µM* | . | . | . | 0 | .
CCCCN1C(=O)C(NC(C)=O)c2ccccc21 (configuration not stated) | ? | 4%[46.1 µM] | -1% | 6% | 0 | 0.11µM*
O=C(Nc1ccccc1O)c1ccccc1O | -24% | -17%[46.1 µM] | 5% | -26% | 0 | 2%
Cc1ccccc1C1N(c2nccs2)C(=O)C2CCCN21 (configuration not stated) | 50µM* | 11% | -4% | 125% | 1 | ?
Cc1cc(OCc2nc3ccccc3s2)ccc1N | 20µM* | 6% | 7% | -9% | 1 | .
NNS(=O)(=O)c1ccc(Cc2ncc(C(F)(F)F)cc2Cl)s1 | 3% | -3%[46.1 µM] | 0% | -1% | 3 | 3.2µM*
O=C(O)c1cc(N/N=C/c2ccc3c(c2)OCCO3)ccc1Cl | 9% | 5% | 8% | -20% | 0 | ?
O=C(CN(Cc1ccco1)C(=O)CNS(=O)(=O)c1ccccc1)NCc1ccccc1 | 12% | 2%[46.1 µM] | -3% | 2% | -1 | 14µM*
Cc1ccc(NC(=O)C(C)c2ccc([N+](=O)[O-])cc2)cc1Cl (configuration not stated) | 17% | -25% | 6% | -2% | -1 | -7%
COC(=O)c1ccc(C(=S)N2CCOCC2)cc1 | 22µM* | -8%[46.1 µM] | -4% | 3% | 5 | 10µM*
Cc1nnc(SCC(=O)NCc2ccco2)n1Cc1ccccc1 | 13% | -9%[46.1 µM] | 4% | -1% | 3 | -3%
O=C(Nc1ccc(Cl)cc1)[C@@H]1[C@@H]2C(=O)N(c3ccc(Cl)cc3)C(=O)[C@@H]2[C@H]2C=CC=NN21 | 45µM* | -24%[46.1 µM] | 28% | -21% | 1 | ?
SMILES | Sfp inh | NPSR antagonist | RGS12 GoLoco inh | KDM4E inh | FBPA coupling cs | ALDH1A1 inh
CCOC(=O)C1=C(N)OC2=C(C(=O)CCC2)C1c1cccs1 (configuration not stated) | ? | -9%[46.1 µM] | 3% | -8% | -40* | -1%
O=C(CCc1c[nH]c2ccccc12)OCc1ccc(Br)cc1 | 2% | . | . | . | . | .
CC1=NN(c2ccc([N+](=O)[O-])cc2)C(=O)/C1=C\N(C)C | 7% | 17% | 2% | -5% | 0 | ?
Cc1cc(-n2c(C)cc(C(=O)CSc3ncnc4ccccc34)c2C)no1 | ? | -14%[46.1 µM] | 2% | -8% | -11 | -8%
CCOC(=O)CNC(=O)CSc1nnc(-c2ccc(OC)cc2)n1CC | 17% | 4%[46.1 µM] | 9% | 5% | 2 | 5%
COc1ccc(OCCCC(=O)Nc2nc(-c3ccccn3)cs2)cc1 | 40µM* | -27% | 3% | -13% | -3 | 32µM*
Cc1cccc(C(=O)N/N=C/c2coc3ccccc3c2=O)c1 | 10% | . | . | . | -1 | .
Cc1cc(C)cc(NC(=O)N2CCNC(=O)C2CC(=O)Nc2cc(Cl)ccc2Cl)c1 (configuration not stated) | 10% | . | . | . | . | .
CCc1cc[n+](-c2nc3ccccc3nc2[N-]S(=O)(=O)c2ccc(Br)s2)cc1 | -29% | -5% | 108% | 0% | -14 | 0.95µM*
Cc1ccc(S(=O)(=O)NCCCNc2ccc([N+](=O)[O-])cc2)cc1 | -12% | 20% | 14% | -8% | -2 | 14µM*
CCOC(=O)c1ccc(N2C(=O)CC(Sc3nnc(C)s3)C2=O)cc1 (configuration not stated) | 45µM* | -6%[46.1 µM] | 19% | -1% | 1 | 1µM*
Cc1ccc(NC(=O)c2cc(-c3ccc(C)o3)nc3ccccc23)cc1 | 10µM* | -8%[46.1 µM] | 0% | -25% | -2 | ?
COc1ccccc1NC(=O)/C=C/c1ccc2c(c1)OCO2 | 1% | -7% | 3% | -4% | -6 | -5%
Cc1nc2ccc(C(=O)N/N=C/c3ccccc3O)cc2[nH]1 | 20% | . | . | . | 0 | .
Cc1csc(Nc2ccc(Cl)cc2)n1 | 12% | 13% | 4% | -7% | -8 | ?
O=c1oc2ccccc2nc1/C=C(\O)c1ccccc1 | ? | 2% | 6% | -17% | 3 | .
Cc1nc(NCc2ccccc2)c2nc(-c3ccccc3)n(CCN3CCOCC3)c2n1 | 7% | . | 2% | ? | 2 | ?
COc1ccc(/C=C/C(=O)N2CCCc3ccccc32)cc1 | 79µM* | -9% | 9% | -6% | 6 | ?
FC(F)(F)c1ccccc1-n1c(-c2ccco2)n[nH]c1=S | 11% | . | . | . | 0 | .
O=C(CSc1nnc2c3ccccc3c3ccccc3c2n1)Nc1ccccc1F | -63% | ? | 159% | 0% | -40* | 8.9µM*
O=C1NC(=O)c2cc(Nc3ccc(F)cc3)c(Nc3ccc(F)cc3)cc21 | ? | . | 12% | . | -5 | 9%
CCNC(=O)c1sc(=S)n(CC)c1N | 50µM* | 4%[46.1 µM] | -8% | -4% | 0 | ?
